# Measurements: PubChem BioAssay AID2156 (Johns Hopkins Ion Channel Center, 2009)
# Among all 310,000 compounds or so, about 3,400 (1.1%) were called active.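 Rule for the calls: active = fluorescence ratio B-score at most minus 3 library SDs, with starting brightness B-score within 2 library SDs (cut at about -5.5 in these data); inactive = the rest, inconclusive results apart.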 The entries come from a sample that favours actives as a whole.
# Target: Potassium voltage-gated channel subfamily KQT member 2 (Rattus norvegicus) (UniProt O88943)
# Sequence (O88943 whole entry, looked up): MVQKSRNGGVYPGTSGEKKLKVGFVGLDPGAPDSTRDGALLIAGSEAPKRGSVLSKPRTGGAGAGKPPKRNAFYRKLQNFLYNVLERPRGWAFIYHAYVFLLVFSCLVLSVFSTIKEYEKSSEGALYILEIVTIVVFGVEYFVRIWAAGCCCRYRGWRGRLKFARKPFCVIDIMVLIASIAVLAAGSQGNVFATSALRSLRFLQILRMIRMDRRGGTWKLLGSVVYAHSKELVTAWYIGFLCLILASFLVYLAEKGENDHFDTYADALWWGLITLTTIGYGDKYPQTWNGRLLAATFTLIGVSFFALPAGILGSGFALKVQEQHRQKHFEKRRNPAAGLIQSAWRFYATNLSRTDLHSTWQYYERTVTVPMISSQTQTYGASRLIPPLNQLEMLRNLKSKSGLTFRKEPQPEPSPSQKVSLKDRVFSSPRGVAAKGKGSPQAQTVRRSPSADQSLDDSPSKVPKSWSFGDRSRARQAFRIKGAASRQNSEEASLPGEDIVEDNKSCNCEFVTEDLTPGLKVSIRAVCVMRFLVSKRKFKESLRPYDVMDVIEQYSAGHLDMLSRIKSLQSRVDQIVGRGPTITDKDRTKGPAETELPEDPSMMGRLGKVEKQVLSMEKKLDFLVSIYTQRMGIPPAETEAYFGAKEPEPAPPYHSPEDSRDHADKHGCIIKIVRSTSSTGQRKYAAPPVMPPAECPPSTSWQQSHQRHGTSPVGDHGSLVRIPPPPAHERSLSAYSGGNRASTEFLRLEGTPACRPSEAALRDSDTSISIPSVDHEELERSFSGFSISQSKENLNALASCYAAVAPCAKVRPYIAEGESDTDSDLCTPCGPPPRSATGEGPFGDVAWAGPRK
# Experiment: KCNQ2 channel blockers in CHO-K1 cells – cell-based, FluxOR thallium flux, B-score, primary screen (AID 2156)
# Settings: 20 min, at 10 µM; hits give low values
row,Compound,B-score
1,O=C(c1cc2nc(-c3ccccc3)cc(-c3ccccc3)n2n1)N1CCC2(CC1)OCCO2,-2.41 (inactive)
2,CN(C)CC1Oc2ccccc2OC1(O)c1ccccc1 (stereo not given),-8.59 (active)
3,COc1ccccc1CN1CCN(C(=O)Cc2ccccc2)CC1,-0.38 (inactive)
4,COc1ccc(CN2CCN(c3ccccc3F)CC2)c(OC)c1,-0.09 (inactive)
5,O=C(O)C1CSC(c2cccnc2)N1 (stereo not given),-1.95 (inactive)
6,O=C(CCN1CCCCC1)NCC(=O)Nc1ccc(Br)cc1C(=O)c1ccccc1,-0.1 (inactive)
7,COc1ccccc1C1=NCc2nnc(CSC)n2-c2ccc(Cl)cc21,inactive
8,O=C(c1ccccc1[N+](=O)[O-])N1CCC2(CC1)OCCO2,inactive
9,O=c1[nH]c(O)c(C=Nc2cc(F)cc(F)c2)c(=O)[nH]1,inactive
10,CCCCCCCCCCCCn1ccc(=N)cc1,-3.45 (inactive)
11,CC(C)(C)c1ccc(CN2C(=O)CN=C(c3ccccc3)c3ccccc32)cc1,-6.95 (active)
12,COc1ccccc1OC(=O)c1ccc(C)c(S(=O)(=O)N2CCOCC2)c1,inactive
13,O=C1CC(=O)N(Cc2ccccc2)C(=O)N1CCCCCCN1C(=O)CC(=O)N(Cc2ccccc2)C1=O,inactive
14,C/C(=N/O)c1ccc2ccc3ccccc3c2c1,-0.17 (inactive)
15,COc1ccc(C2N3CC(C)(C)CN23)cc1 (stereo not given),inactive
16,CCOC(=O)c1c(-c2ccccc2)oc2ccc(OC(=O)N(C)C)cc12,-4.87 (inactive)
17,Cc1ccc(Cn2c(C)c3cnn(CC(=O)N4CCC5(CC4)OCCO5)c(=O)c3c2C)cc1,inactive
18,Cc1nn(-c2ccccc2)c(C)c1NC(=O)COC(=O)Cc1ccccc1,inactive
19,O=C(NC(c1ccc(Cl)cc1)P(=O)(Oc1ccccc1)Oc1ccccc1)OCc1ccccc1 (stereo not given),-9.52 (active)
20,C=CC12CN(C)[C@@H]3C4CO[C@H](C[C@H]41)[C@]1(C(=O)Nc4ccccc41)[C@@H]32 (stereo not given in full),inactive
21,COc1ccc2c(c1)[C@]13CCCCC1C(C2)N(C)CC3 (stereo not given in full),inactive
22,Cc1nc2ccccn2c1P(=S)(N1CCCCC1)N1CCCCC1,-5.55 (active)
23,CC[C@H]1CC2CN3CCc4c([nH]c5ccccc45)C(C(=O)OC)(C2)C13 (stereo not given in full),-0.03 (inactive)
24,CCCCCn1c(=O)c(C(=O)NCc2ccccc2)c(O)c2ccccc21,-3.71 (inactive)
25,CC(c1ccccc1)(c1ccccc1)c1ccncc1,-6.57 (active)
